Measured values reported in PubChem BioAssay (NCATS).
The other results are listed elsewhere or left out. Inconclusive results are not listed. Unmarked numbers belong to inactive results. Calls follow the shape of the dose curve; as a rule, active = well fitted inhibition curve with a large enough effect; inconclusive = small, poorly fitted or top-dose-only effect; inactive = no such curve, though single readings can be large or run the other way.

Test: qHTS screen for small molecules that inhibit ELG1-dependent DNA repair: Hit Confirmation in Cell-Based Luciferin Assay (AID 624247)
Settings: cell-free firefly luciferase luminescence counter-screen, ViewLux; series mostly up to 46.1 µM; activity change, negative = inhibition: at the top concentration
Excerpt: Cancer cells divide rapidly compared to normal cells in the body. During cell division, cancer cells need to duplicate their genome by DNA replication. The failure of genome duplication leads to cancer cells' death. Therefore, inhibitors of DNA replication could specifically kill cancer cells. Based on this concept, many chemotherapeutic agents were developed and have been used to treat cancer patients. However, there are a limited number of agents available in the clinical setting, and some of those that do exist have low efficacy and severe side effects. Therefore, if we can find the compounds that effectively block DNA replication either by directly damaging DNA or by inhibiting other cellular mechanisms, the options for cancer treatment will be broadened. With this in mind, we developed a quantitative high-throughput ELG1-luciferase reporter gene assay. Small molecules that specifically block ELG1 function in response to DNA damage can be identified by monitoring the suppression of luciferase activity. Since ELG1 defines a pathway for repairing DNA damage, agents blocking ELG1 function can be used to sensitize cancer cells to chemotherapeutic agents whose mechanism of action involves the induction of DNA damage. NIH Molecular Libraries Probe Production Network [MLPCN] NIH Chemical Genomics Center [NCGC] MLPCN Grant: R03 MH092164 Assay Provider: Kyungjae Myung, NHGRI, NIH
3 µL of substrate reagent will be pipetted into each well in 1536-well white, solid-bottom plates using a FRD dispenser, followed by addition of 23 nL of DMSO or compounds by pintool. After compound addition, 1 µL of luciferase will be added into the wells. The plates will be read in a ViewLux CCD-based plate reader.
% is scaled to controls: 0 for no effect and ±100 for the full control effect.

Compound	activity change, negative = inhibition
CC(=O)N1CCc2cc(Br)cc(S(=O)(=O)CCC(=O)Nc3c(C)n(C)n(-c4ccccc4)c3=O)c21	27.9%
CS(=O)c1ccc(/C=C2\C=Cc3ccccc32)cc1 (stereo unspecified)	44.3%
COc1ccc(CSc2nc(N3CCOCC3)c3c(c2C#N)CC(C)(C)OC3)cc1	3.91%
Cc1ccc(OCC(=O)Nc2ccc(-c3nc4ncccc4o3)cc2)cc1	139%
COc1ccc(NC(=O)c2sc3nc(C)nc(N4CCN(c5ccccn5)CC4)c3c2C)c(OC)c1	-9.42%
CCOC(=O)c1cccc(NC(=O)C2CCN(c3ncnc4c3nc3n4CCCCC3)CC2)c1	2.1%
Cc1ccccc1NC(=O)CSc1nc2ccc(Nc3nc(N4CCOCC4)nc(N4CCOCC4)n3)cc2s1	-6.03%
COc1ccc(NC(C)=O)cc1NC(=O)CN1CCN(C2c3ccccc3-c3ccccc32)CC1	-9.74%
Cc1ccc(Nc2nc(N3CCOCC3)nc(N3CCOCC3)n2)cc1Cl	-0.931%
O=C(C1CCCN(S(=O)(=O)c2ccccc2)C1)N1CCN(c2ccc(F)cc2)CC1 (stereo unspecified)	-9.45%
O=C(Nn1c(SCc2ccc([N+](=O)[O-])cc2)nc2ccccc2c1=O)c1ccc(F)cc1	70.9%
